The nature of test [1]: ATG_CRE_CIS: Attagene CIS-FACTORIAL HepG2 Assay for human cAMP Responsive Element (CRE) binding protein 3 (AID 2282926). The note with it: HepG2 CRE cis-reporter, Attagene multiplexed mRNA; actives raise or lower the signal. In outline:
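Capillary electrophoresis of 6-FAM-labelled, HpaI-digested PCR products quantified reporter transcripts. These came from HepG2 transiently transfected with cis-element reporters and exposed to test chemicals for 24 hours, with DMSO defining baseline activity.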

The target in test [2] is CCAAT/enhancer-binding protein beta (Homo sapiens) (UniProt P17676). The experiment in a line: ATG_C_EBP_CIS: Attagene CIS-FACTORIAL HepG2 Assay for human CCAAT/Enhancer Binding Protein (C/EBP) beta (AID 2282927). The note with it: HepG2 Attagene cis-factorial transcription factor reporter; actives raise or lower the signal. The method in brief: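 Following a 24 h incubation with test chemical, transfected HepG2 cells yielded RNA whose reporter transcripts were quantified by RT-PCR and fluorescent capillary electrophoresis, with DMSO serving as baseline for bidirectional fitting.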

The nature of test [3]: ATG_CMV_CIS: Attagene CIS-FACTORIAL HepG2 Assay for human CMV (Internal Marker) (AID 2282928).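 Also: endpoint acts as a background internal control marker rather than a target.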 The note with it: HepG2 CMV promoter reporter, transcription factor profiling; actives raise or lower the signal. In outline: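 Fluorescence intensity of RT-PCR-derived reporter fragments, resolved by capillary electrophoresis, gives the signal. HepG2 liver cells bearing transfected cis-element reporters were treated 24 h; activity in either direction was fit relative to DMSO-treated controls.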

Test [4] is described as follows: ATG_DR4_LXR_CIS: Attagene CIS-FACTORIAL HepG2 Assay for human Liver X Receptor (LXR), DR4 submotif (AID 2282929). The note with it: HepG2 Attagene DR4 cis-reporter, mRNA transcription; actives raise or lower the signal. In outline: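 Cells were transfected with multiple reporter transcription units, exposed to chemicals for 24 hours, then lysed for RNA. Reporter mRNA induction was measured by RT-PCR with capillary electrophoresis detection and fitted in both directions relative to DMSO.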

Test [5] has as its target Aryl hydrocarbon receptor (Homo sapiens) (UniProt P35869). In words: ATG_Ahr_CIS: Attagene CIS-FACTORIAL HepG2 Assay for human Aryl Hydrocarbon Receptor (Ahr) (AID 2282930). The note with it: HepG2 AhR cis-factorial reporter transcription; actives raise or lower the signal. The method in brief:
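Values derive from bidirectional fitting against DMSO negative control. Underlying signal: cis-element reporter mRNA in transiently transfected HepG2, harvested 24 h post-dose and measured by RT-PCR plus capillary electrophoresis.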

Test [6] in a line: ATG_AP_1_CIS: Attagene CIS-FACTORIAL HepG2 Assay for human Activator Protein 1 (AP-1) (AID 2282931). The note with it: HepG2 Attagene cis-factorial AP-1 reporter mRNA; actives raise or lower the signal. In outline: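 Endogenous transcription-factor activity in human HepG2 liver cells is read through a cis-promoter reporter transcript, sampled 24 h after dosing. Detection uses RT-PCR with capillary electrophoresis; values come from bidirectional fitting relative to DMSO.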

Test [7] in a line: ATG_AP_2_CIS: Attagene CIS-FACTORIAL HepG2 Assay for human Activator Protein 2 (AP-2) (AID 2282932). The note with it: HepG2 AP-2 cis-reporter, Attagene transcription factor profiling; actives raise or lower the signal. In outline:
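Assay in transfected HepG2 with promoter-regulated reporters, 24 h incubation after dosing. Signal is reporter mRNA fluorescence (RT-PCR, capillary electrophoresis), analysed for both increases and decreases relative to DMSO controls.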

The nature of test [8]: ATG_BRE_CIS: Attagene CIS-FACTORIAL HepG2 Assay for human Bone Morphogenetic Protein (BMP) Response Element (BRE) (AID 2282933). The note with it: HepG2 BMP response element reporter, Attagene transcription factor profiling; actives raise or lower the signal. In outline:
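A HepG2 multiplex reporter system measured inducible reporter mRNA 24 h post-dosing. Detection: RT-PCR, 6-FAM primer extension, HpaI digestion, capillary electrophoresis. Activity fitted bidirectionally relative to DMSO.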

Test [9] addresses Retinoic acid receptor alpha (Homo sapiens) (UniProt P10276). The experiment in a line: ATG_DR5_RAR_CIS: Attagene CIS-FACTORIAL HepG2 Assay for human Retinoic Acid Receptor Alpha (RARE), DR5 submotif (AID 2282934).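 As to AC50: reporter responds to endogenous RAR alpha beta and gamma in HepG2 not RARA alone.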 The note with it: HepG2 Attagene cis-factorial RARE DR5 reporter, mRNA; actives raise or lower the signal. The method in brief: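 Endpoint fitted in both directions relative to DMSO as negative control. It reflects DR5 cis-element reporter mRNA induction in transiently transfected HepG2 cells, measured 24 h after dosing through RT-PCR and fluorescent capillary electrophoresis.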

For test [10], the target named is Transcription factor E2F1 (Homo sapiens) (UniProt Q01094). In words: ATG_E2F_CIS: Attagene CIS-FACTORIAL HepG2 Assay for human E2F Transcription Factor 1 (AID 2282935). The note with it: HepG2 Attagene cis-reporter, E2F reporter RNA transcripts; actives raise or lower the signal. In outline:
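In this cis-factorial format, endogenous factor activity drives transfected reporters in HepG2; transcripts collected at 24 h are quantified by fluorescence after RT-PCR and capillary separation.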

Molecules are shown by their SMILES. Activity calls are given as the source filed them. The calls were made as follows: active = hit-call score of the fitted dose curve at least 0.9, where 1 is the maximum; inactive = score below 0.9.

Transcription factor E2F1 (Homo sapiens), sequence (Q01094 whole entry, looked up): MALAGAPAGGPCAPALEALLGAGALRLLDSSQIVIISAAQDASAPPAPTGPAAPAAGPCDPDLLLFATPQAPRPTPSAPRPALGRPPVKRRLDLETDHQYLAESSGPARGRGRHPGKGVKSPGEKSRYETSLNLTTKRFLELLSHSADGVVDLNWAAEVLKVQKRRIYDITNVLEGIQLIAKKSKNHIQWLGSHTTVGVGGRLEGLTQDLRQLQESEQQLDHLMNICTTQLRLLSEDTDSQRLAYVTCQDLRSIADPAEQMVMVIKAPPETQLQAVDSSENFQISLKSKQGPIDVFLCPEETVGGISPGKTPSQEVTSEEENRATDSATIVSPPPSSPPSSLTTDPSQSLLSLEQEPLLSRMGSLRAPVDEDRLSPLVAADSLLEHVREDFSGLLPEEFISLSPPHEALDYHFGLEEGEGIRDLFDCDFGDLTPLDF
Retinoic acid receptor alpha (Homo sapiens), sequence (P10276 whole entry, looked up): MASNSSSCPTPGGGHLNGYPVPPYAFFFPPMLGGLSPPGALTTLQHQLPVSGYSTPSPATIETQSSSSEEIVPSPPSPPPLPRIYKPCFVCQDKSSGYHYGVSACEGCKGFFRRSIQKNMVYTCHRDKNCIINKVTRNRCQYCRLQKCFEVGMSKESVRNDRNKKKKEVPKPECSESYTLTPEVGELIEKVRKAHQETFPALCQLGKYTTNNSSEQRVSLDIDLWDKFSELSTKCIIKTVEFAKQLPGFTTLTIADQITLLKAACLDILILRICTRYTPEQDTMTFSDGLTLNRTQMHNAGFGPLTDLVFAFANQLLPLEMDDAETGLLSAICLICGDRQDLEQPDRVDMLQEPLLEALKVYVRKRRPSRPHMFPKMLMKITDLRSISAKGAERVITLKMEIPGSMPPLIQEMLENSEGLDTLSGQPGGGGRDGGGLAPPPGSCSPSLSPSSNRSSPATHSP
CCAAT/enhancer-binding protein beta (Homo sapiens), sequence (P17676 whole entry, looked up): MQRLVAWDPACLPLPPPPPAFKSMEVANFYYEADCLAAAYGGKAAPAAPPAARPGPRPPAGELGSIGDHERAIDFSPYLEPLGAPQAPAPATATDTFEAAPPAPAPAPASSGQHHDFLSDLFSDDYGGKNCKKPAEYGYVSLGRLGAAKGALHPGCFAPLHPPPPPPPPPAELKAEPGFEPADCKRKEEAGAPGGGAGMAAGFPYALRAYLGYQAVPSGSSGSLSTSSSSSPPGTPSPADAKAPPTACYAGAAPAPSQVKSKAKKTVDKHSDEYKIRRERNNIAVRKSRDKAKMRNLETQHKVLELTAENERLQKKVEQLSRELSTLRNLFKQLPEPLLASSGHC
Aryl hydrocarbon receptor (Homo sapiens), sequence (P35869 whole entry, looked up): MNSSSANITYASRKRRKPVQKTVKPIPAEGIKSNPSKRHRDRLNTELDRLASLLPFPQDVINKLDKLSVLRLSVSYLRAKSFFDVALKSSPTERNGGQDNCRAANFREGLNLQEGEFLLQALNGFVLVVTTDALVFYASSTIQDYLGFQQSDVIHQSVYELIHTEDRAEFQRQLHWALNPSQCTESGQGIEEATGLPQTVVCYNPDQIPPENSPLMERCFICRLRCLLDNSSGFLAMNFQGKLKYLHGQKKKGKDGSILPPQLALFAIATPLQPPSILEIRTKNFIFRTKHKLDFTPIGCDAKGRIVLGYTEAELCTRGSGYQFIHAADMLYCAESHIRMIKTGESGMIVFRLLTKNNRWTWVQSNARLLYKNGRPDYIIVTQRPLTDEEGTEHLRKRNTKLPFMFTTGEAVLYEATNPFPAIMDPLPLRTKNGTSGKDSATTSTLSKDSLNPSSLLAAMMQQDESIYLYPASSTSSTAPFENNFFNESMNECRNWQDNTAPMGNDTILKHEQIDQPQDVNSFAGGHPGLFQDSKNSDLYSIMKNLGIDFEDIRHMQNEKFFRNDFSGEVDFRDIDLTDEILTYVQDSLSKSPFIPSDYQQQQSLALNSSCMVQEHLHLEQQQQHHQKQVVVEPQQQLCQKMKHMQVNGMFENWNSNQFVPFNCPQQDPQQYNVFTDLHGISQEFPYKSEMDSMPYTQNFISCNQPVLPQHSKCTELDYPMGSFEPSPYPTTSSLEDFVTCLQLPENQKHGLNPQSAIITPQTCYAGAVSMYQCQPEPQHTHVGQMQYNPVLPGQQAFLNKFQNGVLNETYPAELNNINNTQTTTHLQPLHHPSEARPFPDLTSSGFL

As for `CC(=O)CC(=O)Nc1ccc(C)cc1C`, the call in [1], in [2], in [3], in [4], in test [5] and in test [6] was inactive. The outcome in test [7], in test [8], in test [9] and in test [10] was inactive.

Take `CCCCCCCCCCCCCCN(CCO)CCO`: the compound was classed as inactive in test [1], in test [2], in test [3], in test [5], in test [6] and in [7]. For the same compound, the outcome in test [8], in test [9] and in test [10] was inactive. Besides, the half-maximal activity concentration (AC50) in test [4] was 13.8 µM (active).

Take `CC1=C(Br)C(=O)C(Br)=C/C1=C(/c1ccccc1S(=O)(=O)O)c1cc(Br)c(O)c(Br)c1C`: the compound was called inactive in [1], in [2], in [3], in test [4], in [6] and in test [7]. The result in [8], in [9] and in test [10] was inactive. Further, the AC50 in test [5] was 51.1 µM (active).

For `CS(=O)(=O)c1ccc(Cl)cc1`, the call in test [1], in [2], in test [3], in [4], in [5] and in test [6] was inactive. Further, the outcome in test [7], in test [8], in test [9] and in test [10] was inactive.

Take `CCC1CCCCC1`: the compound was classed as inactive in test [1], in test [2], in test [3], in test [4], in test [5] and in [6]. In addition, the outcome in [7], in test [8], in test [9] and in test [10] was inactive.

As to `CCC1(c2ccccc2)C(=O)NCNC1=O`, the compound was classed as inactive in test [1], in test [2], in [3], in [4], in [5] and in test [6]. The outcome in [7], in [8], in test [9] and in test [10] was inactive.

`Cc1cc(C)nc(NS(=O)(=O)c2ccc(N)cc2)n1`: the result in test [1], in test [2], in test [3], in test [4], in [5] and in test [6] was inactive. In addition, the call in [7], in [8], in test [9] and in test [10] was inactive.

Consider `CSCCC=O`, for which the compound was classed as inactive in [1], in [2], in test [3], in [4], in [5] and in test [6]. Besides, the outcome in test [7], in [8] and in test [10] was inactive. The AC50 in [9] was 25.5 µM (active).

Turning to `CCOC(=O)C(C#N)=C(c1ccccc1)c1ccccc1`, the AC50 was 63 µM (active) in test [1], 29.6 µM (active) in [4], 178 µM (active) in test [6] and 125 µM (active) in test [8]. For the same compound, the outcome in test [2], in [3], in test [5], in test [7], in test [9] and in [10] was inactive.

With `CC1CC(O)CC(C)(C)C1` (stereo not given), the compound was classed as inactive in test [1], in test [2], in test [3], in test [4], in test [5] and in test [6]. The call in test [7], in test [8], in [9] and in test [10] was inactive.

In the case of `CCCCCCCC(=O)OCC(O)CO` (stereo not given), the result in [1], in test [2], in test [3], in [4], in [5] and in [6] was inactive. In addition, the call in [7], in test [8], in test [9] and in test [10] was inactive.

Turning to `CCCCSCCCC`, the outcome in test [1], in test [2], in test [3], in [4], in test [5] and in [6] was inactive. The compound was classed as inactive in test [7], in test [8], in test [9] and in test [10].

For `Cc1c(OCC(F)(F)F)ccnc1CS(=O)c1nc2ccccc2[nH]1` (stereo not given), the result in [1], in [2], in test [3], in [6], in [7] and in [9] was inactive. Also, in test [10], the compound was classed as inactive. Moreover, the AC50 in test [4] was 134 µM (active); in test [5], 1.28 µM (active); in [8], 153 µM (active).

As to `C=CC(C)(O)CCC=C(C)C` (stereo not given), the compound was called inactive in test [1], in [2], in test [3], in [4], in [5] and in test [6]. The outcome in [7], in [8], in test [9] and in [10] was inactive.

Take `CC(C)(C)CC(C)(C)c1ccc(OCCOCC[N+](C)(C)Cc2ccccc2)cc1`: the result in [1], in [2], in test [5], in test [7], in test [8] and in test [9] was inactive. In addition, the outcome in test [10] was inactive. In addition, the half-maximal activity concentration (AC50) in test [3] was 14.8 µM (active); in [4], 8.35 µM (active); in test [6], 8.35 µM (active).

Take `C=C(CC(=O)O)C(=O)O`: the result in test [1], in test [2], in test [3], in test [4], in test [5] and in [6] was inactive. For the same compound, the result in test [7], in test [8], in test [9] and in test [10] was inactive.

Take `CC(=O)O[C@@H]1CC2CCC1(C)C2(C)C` (stereo not given in full): the compound was called inactive in [1], in test [2], in test [3], in test [4], in [5] and in test [6]. Moreover, the compound was called inactive in test [7], in test [8], in test [9] and in [10].

For the compound `C=CCOC(=O)CCCCCC`, the result in [1], in [2], in test [3], in test [4], in [5] and in [6] was inactive. Besides, the result in test [7], in test [8], in [9] and in test [10] was inactive.

With `OCCc1ccccc1`, the call in [1], in test [2], in test [3], in test [4], in [5] and in test [6] was inactive. Moreover, the compound was called inactive in test [7], in [8], in test [9] and in [10].

In general, AC50 refers to the concentration giving half of the maximal activity seen.

The record behind these values is PubChem BioAssay (EPA / NIEHS).
